Test in all cases: NCI-60 one-dose screen, 48 h (100 = growth as untreated, 0 = no growth, -100 = all killed)
Common to all, as to details: 10 µM unless noted

The subject of test [1] is SR leukemia.
Test [2] has as its system OVCAR-8 ovarian.
Test [3] has as its system OVCAR-5 ovarian.
Test [4] deals with OVCAR-4 ovarian.
The test system of test [5] is SK-OV-3 ovarian.
The test system of test [6] is IGROV1 ovarian.
Test [7] has as its system OVCAR-3 ovarian.
The subject of test [8] is HS 578T breast.
Test [9] concerns T-47D breast.
Test [10] relates to BT-549 breast.
For test [11], the system named is SW-620 colon.
In test [12] the test system is MCF7 breast.
Test [13] has as its system HCT-116 colon.
Test [14] relates to HCC-2998 colon.
The test system of test [15] is KM12 colon.
In test [16] the test system is MDA-MB-435 melanoma.
For test [17], the system named is NCI/ADR-RES ovarian.
For test [18], the system named is RPMI-8226 leukemia.

About 83,000 compounds went through this panel and 20% of them were active in at least one assay; those are over-represented in the sample as a whole.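 Note: values are percent growth. 100 is the growth of untreated cells, values between 100 and 0 indicate rising inhibition; between -100 and 0 indicates cell death.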 Unmarked numbers belong to inactive results. Active and inactive are the calls of the source. How the source made its calls: active means growth percent below 10; inactive means the rest.

`CCc1cccc2c1S/C(=C/c1ccc(OC)cc1)C2=O`: the growth in [1] was 15.1%; in test [2] it was 55.9%; in [3], 76%; in [4] it was 59.4%; in [5] it was 79.3%; in test [6] it was 30.4%. The growth in test [7] was 23.8%; in [8] it was 41.5%; in [9], 53.9%; in test [10], 55.5%; in test [11], 30%; in test [12], 22.3%. Moreover, the growth in [13] is 34.3%; in test [14], 77.7%; in test [15], 28.6%.
As to `CSc1ccc2c(c1)c(CCN)c(C)n2Cc1ccc(Cl)c(Cl)c1`, the growth in test [1] was -61.6% (active); in test [2] it was -60.8% (active); in test [3] it was -58.2% (active); in [4], -93.2% (active); in test [5], -91.2% (active); in test [7] it was -88.4% (active). For the same compound, the growth in test [8] was -39.2% (active); in test [9], -73.7% (active); in test [10] it was -79.6% (active); in [16], -91.4% (active); in test [11], -63.8% (active); in test [12], -68.9% (active). Also, the growth in [13] is -92.3% (active); in test [14] it was -88.4% (active); in [15], -90.2% (active).
Turning to `N#CC1=C(N)Oc2c(sc3c(Br)cccc23)C1c1ccc(Br)cc1` (configuration not stated), the growth is 4.23% (active) in test [1]; 36.1% in test [2]; 56.3% in test [3]; 48.9% in [4]; 36% in test [5]; -8.57% (active) in test [7]. The growth in test [8] is 14.1%; in test [17], 2.32% (active); in test [9], 23.3%; in test [10], 48.3%; in [16], -53% (active); in test [11], 24.4%. The growth was 10.9% in [12], 26.6% in test [13], 12.9% in [14] and 17.8% in test [15].
As to `COc1ccc(C2C(N)=NNC2c2cccc(O)c2)cc1` (configuration not stated), the growth in [1] was 81.2%; in [2], 93.8%; in [3] it was 107%; in [4], 108%; in [5] it was 98.9%; in [7], 106%. Besides, the growth is 110% in test [8]; 99.1% in test [17]; 101% in [9]; 87.5% in [10]; 100% in test [16]; 109% in test [11]. Moreover, the growth in [12] was 96.6%; in test [13] it was 104%; in test [14] it was 122%; in [15] it was 92.8%.
On to `Cc1ccccc1C(=O)NN`, for which the growth was 86.2% in test [1]; 109% in test [2]; 121% in test [3]; 117% in test [4]; 98.8% in test [5]; 126% in test [7]. The growth in test [8] is 106%; in [9] it was 102%; in [10] it was 106%; in [16] it was 111%; in test [11], 113%; in test [12] it was 102%. The growth in [13] is 108%; in test [14], 95.4%; in test [15] it was 112%.
As for `COC(=O)CCC/C=C\C[C@H]1C=CC(=O)/C1=C/C[C@@H](O)CCc1cccc(C(F)(F)F)c1`, the growth was -15.3% (active) in test [1]; 8.44% (active) in test [2]; -26.6% (active) in test [3]; 20% in test [4]; 24.6% in test [5]; -62.5% (active) in test [7]. The growth is 32.3% in test [8]; 9.64% (active) in test [17]; 9.77% (active) in test [9]; -11.4% (active) in test [10]; -82.2% (active) in [16]; -40% (active) in test [11]. In addition, the growth in test [12] was 6.5% (active); in test [13] it was -89% (active); in [14] it was -89.6% (active); in test [15], -51.9% (active).
Turning to `NC1=NC(c2cccc(Br)c2)c2sc3ccc(Cl)cc3c2N1` (configuration not stated), the growth is 77.6% in test [1]; 102% in [2]; 103% in test [3]; 93.5% in test [4]; 92.1% in test [5]; 99.2% in test [7]. The growth in [8] was 104%; in test [17], 103%; in test [9], 88.8%; in test [10], 122%; in test [16], 98.2%; in [11], 103%. The growth in test [12] was 75.4%; in [13], 97.9%; in test [14], 114%; in test [15], 93.7%.
`COc1ccc(-c2csc(NC(=O)N3CCN(c4cc5c(cc4F)c(=O)c(C(=O)O)cn5C4CC4)CC3)n2)cc1`: the growth was 15.4% in test [1]; 3.75% (active) in test [2]; 25.5% in test [3]; 18.4% in test [4]; -8.98% (active) in [5]; -3.32% (active) in [7]. Moreover, the growth in test [8] is 28.8%; in test [17] it was 57.5%; in test [9], 5.11% (active); in [10] it was -13.5% (active); in test [16], 3.67% (active); in test [11] it was 15.7%. The growth in [12] was 3.38% (active); in [13], 5.37% (active); in test [14], 31%; in [15], 3.67% (active).
Take `N#Cc1c(-c2ccc(Cl)cc2)nc(NCCO)[nH]c1=O`: the growth was 99.5% in [1]; 103% in test [2]; 91.6% in test [3]; 108% in test [4]; 102% in test [5]; 104% in test [7]. Besides, the growth in test [8] was 109%; in test [17] it was 98.8%; in test [9], 89.4%; in test [10], 102%; in test [16] it was 106%; in [11] it was 112%. The growth in test [12] was 95.3%; in [13] it was 104%; in test [14] it was 103%; in [15] it was 96.9%.
For the compound `N#C/C(=C\c1ccc(F)cc1)n1nc2cccc(F)c2n1`, the growth in test [1] is 13.7%; in [2], 81.2%; in test [3], 79.7%; in test [4] it was 34%; in [5] it was 74.9%; in [7] it was -3.76% (active). The growth in [8] was 27.6%; in test [17], 8.9% (active); in [9] it was 33%; in test [10], 60.8%; in test [16], -55.4% (active); in test [11] it was 18.9%. Besides, the growth was 14.1% in test [12], 20.8% in test [13], 93.8% in test [14] and 16.4% in [15].
For `COc1ccc(-c2nnc(COc3ccc(Cl)cc3Cl)o2)cc1OC`, the growth in test [1] is 46.8%; in test [2] it was 20.1%; in test [3], 74.6%; in [4] it was -33.1% (active); in test [5], 37.6%; in test [7], 1.98% (active). Further, the growth is 4.73% (active) in test [8]; 17.5% in test [17]; -10.5% (active) in test [9]; 80.1% in test [10]; 48.4% in test [16]; 40.6% in test [11]. The growth in [12] was 32.9%; in test [13] it was 34.3%; in test [14], 95%; in test [15] it was 58.9%.
With `CCOC(=O)c1[nH]c(C)c(C(=O)OCc2ccccc2C#N)c1C`, the growth was 45.7% in [1]; 70.5% in test [2]; 105% in [3]; 85.8% in [4]; 88.3% in [5]; 62.5% in test [7]. In addition, the growth in test [8] is 49.1%; in [9] it was 103%; in test [10] it was 50.5%; in test [16], 9.9% (active); in test [11], 41.4%; in test [12] it was 30.5%. Moreover, the growth in test [13] is 40.9%; in test [14], 64.3%; in [15] it was 42.8%.
With `COC(=O)C(Cc1ccccc1)NC(=O)NC(=O)NC(=O)CI` (configuration not stated), the growth in test [1] was -41.6% (active); in test [2], 81.8%; in [3] it was 95.9%; in [4], 57.7%; in test [5] it was 112%; in test [7], -49.2% (active). For the same compound, the growth was 111% in test [8]; 71.5% in test [17]; 59.3% in test [9]; 79% in test [10]; 24.4% in [16]; -28.4% (active) in test [11]. In addition, the growth was 41.3% in test [12], 94.5% in [13], 95.9% in test [14] and 96.7% in test [15].
Consider `O=C(O)c1cn(C2CC2)c2cc(N3CCN(C(=O)Nc4nc(-c5ccc(Cl)cc5)cs4)CC3)c(F)cc2c1=O`, for which the growth was 11.2% in test [1]; 7.37% (active) in test [2]; 27.5% in test [3]; 23.7% in test [4]; -2.39% (active) in test [5]; 5.86% (active) in [7]. In addition, the growth is 35.5% in [8]; 38.1% in [17]; 5.75% (active) in [9]; 0.292% (active) in test [10]; 9.36% (active) in [16]; 20.2% in [11]. Moreover, the growth in test [12] is 2.95% (active); in [13] it was 14.8%; in test [14], 30.6%; in test [15] it was 8.97% (active).
For the compound `O=C(S)CNC(=O)c1ccccc1`, the growth in [18] was 94.5%; in test [2], 101%; in test [3] it was 93.1%; in test [4], 110%; in test [5], 89.4%; in test [6], 105%. Further, the growth is 101% in [7]; 79.5% in test [8]; 96.5% in test [17]; 102% in test [9]; 86.2% in test [10]; 104% in test [16]. In addition, the growth in test [11] is 97.6%; in test [12] it was 98.7%; in test [13], 87.6%; in test [14], 101%; in [15], 105%.

The record behind these values is PubChem BioAssay (NCI).
